Screens from PubChem BioAssay.
D2 PAM-1 = positively modulates the human D2 dopamine receptor allosterically. HEK293 T-REx D2, calcium flux, EC20 dopamine potentiation. 340,000 compounds, 0.34% hits. potentiation, % at 10 µM. AID 485347. P14416;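 active means potentiation over 3 SD above the plate norm, cut at about 30% in these data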; further: 0% is about no effect
Target sequence (P14416 whole entry, looked up): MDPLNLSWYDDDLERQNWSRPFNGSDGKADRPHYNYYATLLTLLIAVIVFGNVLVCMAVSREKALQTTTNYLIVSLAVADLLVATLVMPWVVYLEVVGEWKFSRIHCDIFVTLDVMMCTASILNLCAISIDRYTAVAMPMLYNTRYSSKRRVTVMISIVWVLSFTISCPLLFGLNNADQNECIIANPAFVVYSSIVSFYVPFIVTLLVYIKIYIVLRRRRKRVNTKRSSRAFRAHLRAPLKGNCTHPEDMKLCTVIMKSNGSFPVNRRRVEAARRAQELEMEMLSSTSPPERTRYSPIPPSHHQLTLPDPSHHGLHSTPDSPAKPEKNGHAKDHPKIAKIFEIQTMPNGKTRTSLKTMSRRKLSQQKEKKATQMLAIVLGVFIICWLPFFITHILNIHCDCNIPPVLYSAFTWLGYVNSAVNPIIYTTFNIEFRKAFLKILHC
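Calcium flux readout, no-wash dye, 1 read/s. Inducible HEK293 Trex D2 line, overnight 30 C. Compound alone 180 s (agonist flags), then EC20 dopamine, another 180 s to score potentiation.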
D2 ag-1 = agonists of human D2 dopamine receptor; activation, % at 2 µM; 340,000 compounds, 0.53% hits; HEK293 T-REx D2 cells, calcium flux agonist mode; AID 485358;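 active means activation over 3 SD above normal in the single-dose calcium agonist read, cut at about 30% in these data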; further: 0% is about no effect
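Tetracycline-induced HEK293 Trex cells with D2 receptor force-coupled to calcium signaling, plated overnight at 30 C and loaded with no-wash calcium dye. Calcium flux read kinetically for 180 s after compound addition; responses flag agonists.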
D2 PAM-2 = human D2 receptor positive allosteric modulation; AID 624464; P14416; DiscoveRx D2 beta-arrestin cells, luminescence, 90 min; 100% = 57 uM dopamine signal; 360,000 compounds, 0.23% hits; potentiation, % (no concentration beside the values); in the data active means potentiation above about 50%; inconclusive means mostly about 30% to 49%
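PathHunter D2 cells, attached overnight at 37 deg C, received compound in DMSO plus dopamine at EC20 (50 nM final) for 90 min at 37 deg C. Beta-arrestin recruitment was read as luminescence after 1 h with detection reagent at ambient temperature.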
D2 antag = D2 dopamine receptor (human) antagonism. inhibition, % at 10 µM. HEK293 TREx D2 cells, calcium flux, dopamine EC80. 340,000 compounds, 2% hits; in the data active means inhibition above about 30%; inactive means below that, where a call was filed; further: 0% is about no effect
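Calcium flux kinetic readout in an inducible HEK293 TREx D2 line plated overnight at 30 C. After 180 s compound exposure, an EC80 dopamine challenge follows with another 180 s kinetic read to detect antagonism.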
D2 ag-2 = human D2 receptor agonism in beta-arrestin assay | P14416 | DiscoveRx PathHunter D2 beta-arrestin, luminescence, 90 min; 100% = 57 uM dopamine signal | activation, % (no concentration beside the values) | 360,000 compounds, 0.084% hits | AID 624465; in the data active means activation above about 40%; inconclusive means between about 15% and that limit
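DiscoveRx PathHunter D2 beta-arrestin cells (2,100/well) attached overnight, then compound-stimulated 90 min at 37 C in HBSS/10 mM HEPES/0.1% Tween-20 buffer; beta-galactosidase complementation read by luminescence after 1 h at ambient temperature. Dopamine 57 uM final (EC100) as control.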
* hit, by the source's call; ! = not confirmed by another sample. Compounds with a hit are over-represented: about 2.4% of the library has one in this group of screens.

For CCN(Cc1ccccc1)C(=O)c1nc(-c2cccc(F)c2)n2c1CCCCC2 the results were D2 PAM-1 8.1 and D2 ag-1 -1.4.
For Cc1cc(C(=O)COC(=O)Cn2cnc3c2c(=O)n(C)c(=O)n3C)c(C)n1C the results were D2 PAM-1 8.8, D2 ag-1 0.3, D2 PAM-2 -8.6, D2 antag 45.0* and D2 ag-2 -0.9.
`COc1ccc(C(O)Cc2nccn2C)cc1` (centres undefined) gave D2 PAM-2 4.2 and D2 ag-2 1.6.
COc1cc(C)c(Cl)c(C)c1S(=O)(=O)NCc1cccnc1 was read as D2 PAM-1 31.7*, D2 ag-1 0.6, D2 PAM-2 -6.7, D2 antag -21.9 and D2 ag-2 1.3.
Screening CN1CCCN(C(=O)CNC(=O)Cc2ccccc2)CC1 returned D2 PAM-1 8.7, D2 ag-1 1.3, D2 PAM-2 -10.7, D2 antag 1.8 and D2 ag-2 -0.7.
Screening S=C(Nc1ccccc1Cl)N1CCC(c2ccccc2)C1 (centres undefined) returned D2 PAM-1 -5.6, D2 ag-1 -0.5, D2 PAM-2 2.1, D2 antag 2.1 and D2 ag-2 -4.5.
For O=C(Nc1nccs1)c1nc[nH]c1C(=O)N1CCc2ccccc2C1 the results were D2 PAM-1 4.0, D2 ag-1 -0.4, D2 PAM-2 -9.8, D2 antag 1.7 and D2 ag-2 -7.3.
Screening COc1ccccc1-c1cc(C(=O)NC(C)c2ccccc2)no1 (centres undefined) returned D2 PAM-1 -26.4, D2 ag-1 0.5, D2 PAM-2 -15.9, D2 antag 60.8* and D2 ag-2 -0.6.
For CCOCCc1nn2c(=O)cc(COC(=O)Cc3ccccc3)nc2s1 the results were D2 PAM-1 5.1 and D2 ag-1 1.1.
`O=C1c2ccccc2NC2CCCCCN12` (centres undefined) gave D2 PAM-1 30.1*, D2 ag-1 -1.0, D2 PAM-2 -15.7, D2 antag -0.3 and D2 ag-2 1.0.
For COc1cc(-c2nnc(SCC(=O)N(C)C3CCCCC3)o2)cc(OC)c1OC the results were D2 PAM-1 -8.1 and D2 ag-1 -1.3.
`Cc1c(OCC(=O)N[C@@H](Cc2ccccc2)C(=O)O)ccc2c3c(c(=O)oc12)CCC3` gave D2 PAM-1 4.0, D2 ag-1 -1.2, D2 PAM-2 4.2, D2 antag 10.1 and D2 ag-2 2.8.
CCCCCn1cnc2c(=S)nc(N)[nH]c21 was read as D2 PAM-1 8.3, D2 ag-1 1.7, D2 PAM-2 -6.0, D2 antag 48.6* and D2 ag-2 2.3.
Screening CCCCOC(=O)c1c(N)n(-c2ccc(OC)cc2OC)c2nc3ccccc3nc12 returned D2 PAM-1 -10.1 and D2 ag-1 0.0.
Screening C=CCOc1ccccc1CN(C(=O)CCl)c1ccc2c(c1)OCO2 returned D2 PAM-1 4.6, D2 ag-1 0.2, D2 PAM-2 -3.4, D2 antag 33.0* and D2 ag-2 -3.8.
`Cc1ccc(C(=O)NCc2ccccc2CN2CCCC2)cc1S(=O)(=O)N1CCOCC1` gave D2 PAM-1 -27.9, D2 ag-1 -0.4, D2 PAM-2 -31.5, D2 antag 51.5* and D2 ag-2 -1.2.
For CCc1ccc(C(O)c2ncc(-c3ccc(Cl)cc3)[nH]2)cc1 (centres undefined) the results were D2 PAM-2 -8.8 and D2 ag-2 3.1.
`COC(=O)c1cc2c(cc1NC(=O)c1cnn(-c3ccc(C)cc3)c1-n1cccc1)OCO2` gave D2 PAM-1 7.9 and D2 ag-1 0.7.
`CC(CN1CCC(O)CC1)c1ccccc1` (centres undefined) gave D2 PAM-1 6.2, D2 ag-1 -0.1, D2 PAM-2 -9.6, D2 antag -1.2 and D2 ag-2 -0.8.
For OCCN1CCN(CCCN2c3ccccc3Sc3ccc(C(F)(F)F)cc32)CC1 the results were D2 antag 59.7*.
COc1cc(OC)cc(C(=O)N2CCN(C3CCCCC3)CC2)c1 was read as D2 PAM-1 4.6, D2 ag-1 0.4, D2 PAM-2 -7.6, D2 antag -3.0 and D2 ag-2 -1.7.
`O=C(Cn1c(=O)n(-c2ccc(Cl)cc2)c(=O)c2c3c(sc21)CCCCC3)Nc1cccc(Cl)c1` gave D2 PAM-1 7.0 and D2 ag-1 -0.3.
For COc1ccc(/C(N)=N/OC(=O)c2cccs2)cc1OC the results were D2 PAM-1 5.3, D2 ag-1 0.4, D2 PAM-2 70.6*, D2 antag 2.1 and D2 ag-2 41.5*.
Screening C=CCn1c(O)c(C(CC)=NCc2cccnc2)c(=O)[nH]c1=O returned D2 PAM-1 6.0, D2 ag-1 0.2, D2 PAM-2 3.7, D2 antag 42.0* and D2 ag-2 -3.6.
Brc1ccc(Oc2nnnn2-c2ccccc2)cc1 was read as D2 PAM-1 -8.2, D2 ag-1 -2.7, D2 PAM-2 -7.5, D2 antag 44.7* and D2 ag-2 -29.5.
`O=C1CCCc2c1[nH]c1ccc(CN3CCCCC3)cc21` gave D2 PAM-1 -20.0, D2 ag-1 -0.2, D2 PAM-2 -16.5, D2 antag 50.9* and D2 ag-2 -1.1.
Screening Cc1ccc(CNS(=O)(=O)c2cc3c(cc2C)NC(=O)CO3)cc1 returned D2 PAM-1 4.8, D2 ag-1 3.6, D2 PAM-2 -2.2, D2 antag 47.5* and D2 ag-2 -6.4.
CCc1ccc(NC(=O)C2CCN(S(=O)(=O)c3ccc4c(c3)NC(=O)C(C)S4)CC2)cc1 (centres undefined) was read as D2 PAM-1 8.5, D2 ag-1 -0.1, D2 PAM-2 -9.0, D2 antag 4.9 and D2 ag-2 -0.1.
Screening CCCCc1nn2c(=O)cc(COC(=O)c3ccco3)nc2s1 returned D2 ag-1 0.0.
COc1ccc(CNC(=O)C2CCN(S(=O)(=O)c3ccc4c(ccn4C)c3)CC2)cc1 was read as D2 PAM-1 -1.2 and D2 ag-1 0.2.
`Cc1ccc(OCCCCNC(C)(C)C)c([N+](=O)[O-])c1` gave D2 PAM-1 -14.6, D2 ag-1 -0.4, D2 PAM-2 -32.3, D2 antag -7.8 and D2 ag-2 -2.1.
For Cn1nc(C(F)(F)F)c(C#N)c1N1CCN(c2cccc(C(F)(F)F)c2)CC1 the results were D2 PAM-1 -19.0, D2 ag-1 1.1, D2 PAM-2 -28.9, D2 antag 43.2* and D2 ag-2 -2.5.
O=C(O)CCCC(=O)Nc1nc2n(n1)C(c1ccc(F)cc1)CC(c1ccc(Cl)cc1)N2 (centres undefined) was read as D2 PAM-1 -8.1, D2 ag-1 -0.8, D2 PAM-2 -9.1, D2 antag 32.3* and D2 ag-2 -2.5.
